# HIF-2a block = HIF-2a inhibition | actives 0.72% (n = 360,000) | AID 624352 | 786-0 RCC cells HIF-2a reporter, luciferase luminescence, overnight | inhibition, % at 18.8 µM;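 active means inhibition of the luminescence signal of 40% or more relative to plate controls, in a single-dose primary screen at 18.75 µM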
# TWEAK Fn14 block = inhibitors of TWEAK-Fn14 interaction signaling; TWEAK-stimulated Fn14 reporter cells, luciferase luminescence, 8 h; inhibition, % at 10 µM; actives 2% (n = 360,000); in the data active means inhibition above about 50%
# LMP1 NFkB inh = Epstein-Barr LMP1 NF-kappaB reporter inhibition | LMP1-induced NF-kappaB luciferase reporter cells, luminescence | inhibition, % at 12.5 µM | actives 0.69% (n = 350,000); in the data active means inhibition above about 41%; inconclusive means no clear call, values can overlap the other calls;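 further: 0% = neutral control wells and 100% = reference inhibitor control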
# MITF TRPM1 inh = reduces MITF-dependent TRPM1 promoter luciferase signal; SK-MEL-5 TRPM1 promoter luciferase, 24 h; actives 0.83% (n = 330,000); inhibition, % at 12.5 µM; AID 488899;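 active means mean inhibition across replicates of 60% or more, whatever share of single replicates reaches that level; inconclusive means some that reach 60%, reason not given; inactive means mean inhibition across replicates below 60%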
# Peg3 promoter = Peg3 promoter activity inhibition; AID 588405; inhibition, % at 20 µM; actives 1.7% (n = 360,000); HeLa PEG-Prom luciferase reporter, luminescence, overnight;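 active means inhibition of at least 50% at 20 µM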
# TROY signal inh = blocks TROY-dependent signaling in reporter cells; actives 0.98% (n = 360,000); Q293 LMP1-TROYcd NF-kB luciferase reporter, 4 h; AID 1347056; inhibition, % at 10 µM;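 active means compounds whose plate-normalised and pattern-corrected inhibition of the luciferase reporter signal at the single screening dose is 50% or more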
# Numbers without * were called inactive; ? = inconclusive; . = not tested or not shown. Most compounds without a hit are left out; they make up all but 4% or so of the library.
SMILES,HIF-2a block,TWEAK Fn14 block,LMP1 NFkB inh,MITF TRPM1 inh,Peg3 promoter,TROY signal inh
Cc1ccc(C(=O)COC(=O)C2CCC2)cc1,8.9,-10.9,5.0,-5.3,4.2,-43.7
COc1cc(C(CC(=O)N2CCCC2)c2c(OC)cc(OC)c3c(-c4ccccc4)cc(=O)oc23)cc(OC)c1OC (stereo not given),9.7,-3.8,5.3,-1.7,1.5,-3.7
CSc1ccccc1NC(=O)c1ccc([N+](=O)[O-])cc1,-47.7,-9.9,0.8,-13.9,-17.0,-7.4
CC(C)(C)c1ccc(-c2nc(-c3ccncc3)no2)cc1,-93.8,78.8*,-9.8,-2.7,-109.6,72.4*
CC(=O)N1CCc2c(sc(NC(=O)c3ccc([N+](=O)[O-])o3)c2C(N)=O)C1,-64.7,11.3,-25.5,.,97.2*,-2.3
NNC(=O)c1[nH]c(-c2ccccc2)cc1-c1ccccc1,15.7,4.9,-3.7,8.6,6.7,7.7
COc1ccc(N(CC(=O)Nc2ccccc2C(=O)N2CCCC2)S(=O)(=O)c2ccccc2)cc1,12.6,5.5,63.1*,-9.6,19.6,-11.7
Cc1ccccc1C1NC(=O)c2ccccc2O1 (stereo not given),16.7,87.6*,-5.5,.,-4.8,-7.9
COc1ccc(C(=O)Nc2ccc3ccccc3n2)c(OC)c1OC,-37.7,88.4*,15.2,7.1,-33.2,72.2*
Cc1ccccc1/C=N/Nc1ccnc2cc(Cl)ccc12,-52.7,-69.3,-38.5,68.0*,94.5*,-5.0
FC(F)(F)c1nnc(-c2ccccc2)nc1N1CCCC1,8.2,10.4,-1.2,-2.4,7.0,-0.7
Cc1cccc(C)c1-n1nnnc1C1(C)CCC(=O)N1c1ccc(N2CCOCC2)cc1 (stereo not given),1.4,2.7,.,.,.,-3.8
CC(C)(C)OC(=O)NCc1ccc(NC(=O)c2nc[nH]c2C(=O)NCCNC(=O)c2[nH]cnc2C(=O)Nc2ccc(CNC(=O)OC(C)(C)C)cc2)cc1,7.5,43.1,-82.2,1.6,83.8*,29.6
COc1ccc(Nc2oc(COc3ccccc3F)nc2C#N)cc1,21.7,56.6*,22.9,28.1,32.5,-30.6
Cc1ccc(S(=O)(=O)Nc2nnc(CC(C)(C)C)s2)cc1,11.6,108.5*,0.8,.,6.3,-21.9
COc1ccc(-c2nc(SCC(=O)Nc3nccs3)c(-c3ccc(Cl)cc3)[nH]2)cc1,-2.2,3.7,-9.2,.,52.1*,10.1
O=C(c1cccc(Cl)c1)N1CCN(c2ccccn2)CC1,-3.1,7.3,-3.9,-4.7,4.0,-16.4
CN1CCN(C(=O)CCS(=O)(=O)c2cc3c(cc2Cl)NC(=O)CO3)CC1,5.3,12.1,7.6,-8.2,3.7,2.9
CC(C)CNC(=O)COC(=O)C1c2ccccc2Oc2ccccc21,19.6,1.4,65.8*,36.5,-2.8,1.8
CC(C)Cn1c(N)c(C(=O)COC(=O)c2cnc(Cl)c(Cl)c2)c(=O)n(C)c1=O,7.7,0.0,13.2,22.5,74.2*,40.7
c1ccc(N2CCN(c3ncnc4sc5c(c34)CCC5)CC2)cc1,-1.5,58.8*,20.0,-11.0,5.4,44.0
CCN1CCN(C(=O)CN(CC)S(=O)(=O)c2ccc3ccccc3c2)CC1,9.3,11.4,-15.3,-8.7,14.6,-3.2
COc1ccc(NC(=O)c2cn(-c3ccccc3)nc2-c2ccncc2)cc1,-7.5,18.3,-3.4,-11.9,4.9,-4.1
CCc1nc(NCC2CCCN2CC)c2nnn(Cc3ccccc3F)c2n1 (stereo not given),10.1,69.3*,0.0,-1.9,4.8,-19.8
O=C(CCN1C(=O)/C(=C/c2ccccc2F)SC1=S)N[C@@H](CO)Cc1ccccc1,8.1,22.1,4.6,4.6,68.2*,0.6
SMILES,HIF-2a block,TWEAK Fn14 block,LMP1 NFkB inh,MITF TRPM1 inh,Peg3 promoter,TROY signal inh
COc1cc(/C=C(\C#N)c2nc3ccccc3[nH]2)cc(Br)c1OCc1ccccc1,-5.8,23.6,6.1,11.5,53.3*,-46.8
COc1ccc(N2C(=O)CS/C2=N\C(=S)Nc2ccccc2)cc1,-19.6,4.7,-1.6,10.2,2.7,-62.6
O=[N+]([O-])c1cc(-c2nnc(Nc3ccccc3)c3ccccc23)ccc1N1CCOCC1,14.5,25.8,-0.5,14.3,40.5,24.5
Cc1ccc(C)c(NC(=O)/C(C#N)=C/c2cn(CC(=O)NCc3ccco3)c3ccccc23)c1,4.5,-44.9,-14.8,56.6,51.1*,-7.0
COc1cccc(NC(=O)C2CCCN2C(=O)Nc2ccccc2)c1 (stereo not given),-1.5,48.6,-4.1,-7.4,12.0,0.9
O=S(=O)(Nc1ccc(Cl)cc1NS(=O)(=O)c1ccccc1)c1ccccc1,17.1,-3.8,0.3,6.2,47.4,50.6*
COc1ccc(C2=NO[C@@H]3C(=O)N(C4CCCCC4)C(=O)[C@H]23)cc1OC,9.6,7.3,-0.4,1.5,2.2,24.8
CCn1c(Cc2ccccc2)nnc1SCC(=O)c1c(N)n(C2CC2)c(=O)[nH]c1=O,12.7,4.4,0.5,1.3,-6.2,-12.7
CC(C)[N+](C)(CCOC(=O)C1c2ccccc2Oc2ccccc21)C(C)C,16.9,0.2,80.9*,-0.3,-21.6,4.8
Cc1cccc(OCCNc2cc(N3CCN(CCO)CC3)ccc2[N+](=O)[O-])c1,-24.8,-13.8,11.5,-13.4,9.8,-33.2
COc1cc(CNC(C)(C)CO)cc(Br)c1OCc1ccc(Cl)cc1Cl,1.4,-61.5,-11.2,-14.5,90.3*,1.9
COc1ccc(S(=O)(=O)N2CCC(C(=O)NC3CC3)CC2)cc1OC,0.2,-7.7,67.3*,-8.4,12.3,-14.7
O=C(NCc1ccc2c(c1)OCO2)OCc1ccccc1,-144.6,.,.,.,.,.
O=C(NCCc1ccccc1)C1CCC(=O)N(Cc2cccc(C(F)(F)F)c2)C1 (stereo not given),-11.4,3.1,-0.3,-4.2,12.5,4.9
COc1cccc(NC(=O)CN(C)C(=O)Cn2c(=O)oc3ccccc32)c1,5.9,11.2,-4.3,9.6,5.2,-5.4
CCc1cc2c(COC(=O)c3cccc(NS(C)(=O)=O)c3)cc(=O)oc2cc1O,-9.2,54.7*,1.5,1.6,48.8,52.8*
CCOC(=O)CSc1nc(C(C)C)nc2sc(C)c(C)c12,3.4,-3.5,-2.0,-1.4,-7.4,-18.4
Cc1ccc2nc(C(F)(F)F)c(C#N)c(N)c2c1,-31.0,64.4*,-32.6,26.0,100.8*,53.2*
O=C(CN1C(=O)c2ccccc2C1=O)NNC1=NS(=O)(=O)c2ccccc21,12.6,-9.7,42.2*,-9.4,-3.0,-11.1
CCC(=O)Nc1cccc(C(=O)/C=C/c2ccc(F)cc2)c1,27.0,71.6*,-7.7,62.1*,99.8*,19.4
Cc1cc(C(=O)Nc2ccc(N3CCCCC3)cc2)no1,-97.8,72.8*,29.4,-6.3,-100.5,26.0
O=C(Oc1ccc(F)cc1)c1cccnc1,7.5,0.8,-1.1,-8.3,11.3,5.4

# Source: PubChem BioAssay
